Bioassay records: PubChem BioAssay, several laboratories
GDH-TPI inh – inhibits GDH-TPI coupling enzymes, artifact for Mtb FBA screen; GDH-TPI coupled enzyme counterscreen, NADH absorbance; 360,000 compounds, 1.2% hits; AID 588335; inhibition, % at 4.8 µM; in the data active = inhibition above about 30%
RecA splice inh – blocks M. tuberculosis RecA intein splicing; AID 2221; inhibition, % (no concentration beside the values); cell-free RecA intein splicing, fluorescence; 290,000 compounds, 0.75% hits; P9WHJ3; in the data active = inhibition above about 30%
Mtb FBA inh – Mtb fructose-bisphosphate aldolase inhibition. P9WQA3. purified M. tuberculosis FBA, fluorescence read-out. inhibition, % at 1 µM. 360,000 compounds, 2.3% hits. AID 588726; in the data active = inhibition above about 27%
BJeLR lethal – kills HRASV12-expressing BJeLR cells | AID 1554 | BJeLR (HRASV12) viability, CellTiter-Glo ATP luminescence, 48 h | 300,000 compounds, 0.17% hits | inhibition, % (concentration not given with the values); in the data active = inhibition above about 50%
PrPC TRFRET – inhibitors of human cell surface prion protein PrPC | 370,000 compounds, 0.43% hits | AID 720596 | TR-FRET read-out | inhibition, % at 13.8 µM | P04156; in the data active = inhibition above about 24%
Numbers stand for hits. Shown are actives, neighbours in structure and some others; about 4.2% of the full set was active somewhere.

What do the screens show for `CC(C)CN1C(=O)[C@]2(CC(=O)N(C)C2c2ccccc2)c2cc(-n3cc(-c4ccccc4)nn3)ccc21` (stereo not given in full)?
PrPC TRFRET: inactive

What do the screens show for `Cc1cccc(OCCN2CSC(=S)N(C)C2)c1`?
GDH-TPI inh: inactive; RecA splice inh: 42; Mtb FBA inh: inactive; BJeLR lethal: inactive; PrPC TRFRET: inactive

How did O=C(Nc1ccc2ccccc2c1)c1cnccn1 do in these assays?
GDH-TPI inh: inactive; RecA splice inh: inactive; Mtb FBA inh: inactive; BJeLR lethal: inactive; PrPC TRFRET: inactive

Results for COc1ccc(-c2ccc(C#N)c(SCC(=O)NCCc3ccccc3)n2)cc1OC ?
GDH-TPI inh: inactive; RecA splice inh: inactive; Mtb FBA inh: 152

What do the screens show for `Cc1cccc(C(=O)N/N=C/c2ccc3c(c2)OCO3)n1`?
GDH-TPI inh: 33; RecA splice inh: inactive; Mtb FBA inh: inactive; BJeLR lethal: inactive; PrPC TRFRET: inactive

Results for CCN1CCCCC(NC(=O)Cc2ccccc2)C1=O (stereo not given) ?
PrPC TRFRET: inactive

What do the screens show for `COc1ccc(Nc2oc(-c3ccc(Cl)cc3)nc2C#N)cc1`?
GDH-TPI inh: inactive; RecA splice inh: inactive; Mtb FBA inh: inactive; BJeLR lethal: inactive; PrPC TRFRET: inactive

How did O=C(O)c1ccc(-n2cccc2/C=C2/NC(=O)N(c3cccc(Cl)c3)C2=O)cc1 do in these assays?
GDH-TPI inh: inactive; Mtb FBA inh: inactive; PrPC TRFRET: inactive

How did COCCCNC(=O)/C(C#N)=C/c1c(N2CCN(c3ccccc3)CC2)nc2c(C)cccn2c1=O do in these assays?
GDH-TPI inh: inactive; RecA splice inh: inactive; Mtb FBA inh: inactive; BJeLR lethal: inactive; PrPC TRFRET: inactive

How did Cc1cccc(NS(=O)(=O)c2ccc(NC(=O)CN(c3cc([N+](=O)[O-])ccc3C)S(C)(=O)=O)cc2)c1 do in these assays?
GDH-TPI inh: inactive; RecA splice inh: inactive; Mtb FBA inh: inactive; BJeLR lethal: 69; PrPC TRFRET: inactive

Results for FC(F)(F)c1cccc(CNC(=S)Nc2ccccc2)c1 ?
GDH-TPI inh: inactive; RecA splice inh: inactive; Mtb FBA inh: inactive; BJeLR lethal: inactive; PrPC TRFRET: inactive

How did CCCC(=O)Nc1ccc(C(=O)N/N=C/c2ccc([N+](=O)[O-])o2)cc1 do in these assays?
GDH-TPI inh: inactive; RecA splice inh: inactive; Mtb FBA inh: inactive; BJeLR lethal: 122; PrPC TRFRET: inactive

Results for CCC(NC(=O)OC(C)(C)C)C(=O)Oc1ccc2c3c(c(=O)oc2c1)CCC3 (stereo not given) ?
GDH-TPI inh: inactive; RecA splice inh: inactive; BJeLR lethal: inactive; PrPC TRFRET: inactive

How did COc1ccc(-c2cn3cccnc3n2)cc1NC(=O)C(C)Oc1ccccc1 (stereo not given) do in these assays?
GDH-TPI inh: inactive; RecA splice inh: inactive; Mtb FBA inh: 122; BJeLR lethal: inactive; PrPC TRFRET: inactive

How did CC1(C)CC(=O)C(C=Nc2ccc3cn[nH]c3c2)=C(O)C1 do in these assays?
GDH-TPI inh: 39; RecA splice inh: inactive; Mtb FBA inh: inactive; BJeLR lethal: inactive; PrPC TRFRET: inactive

Results for CCOC(=O)c1[nH]c2cc3c(cc2c1NC(=O)CN1CCN(CCO)CC1)OCO3 ?
GDH-TPI inh: 46; RecA splice inh: inactive; Mtb FBA inh: 130; BJeLR lethal: inactive; PrPC TRFRET: inactive

What do the screens show for `COc1cccc(N2CCN(C(=O)c3ccc(CS(=O)c4ccc(C)cc4)o3)CC2)c1` (stereo not given)?
GDH-TPI inh: inactive; RecA splice inh: inactive; Mtb FBA inh: inactive; BJeLR lethal: 52; PrPC TRFRET: inactive

How did Cn1c(NC(=O)c2ccccc2F)c(-c2cccs2)c(=O)c2ccccc21 do in these assays?
GDH-TPI inh: 43; RecA splice inh: inactive; Mtb FBA inh: inactive; BJeLR lethal: inactive; PrPC TRFRET: inactive

How did O=C(O[C@H]1CC[C@@]23CCCN2C(=O)CCC[C@H]3C1)N1CCOCC1 do in these assays?
PrPC TRFRET: inactive

Results for Cn1cc(/C=C(\NC(=O)c2ccccc2Cl)C(=O)NCCCN2CCOCC2)c2ccccc21 ?
GDH-TPI inh: 34; RecA splice inh: inactive; Mtb FBA inh: inactive; BJeLR lethal: inactive; PrPC TRFRET: inactive

What do the screens show for `O=C(Nc1cccc([N+](=O)[O-])c1)NC1CCCCN(Cc2cccc(Cl)c2)C1=O` (stereo not given)?
PrPC TRFRET: inactive

Results for COc1cccc2nc3cc(C)c(C)cc3nc12 ?
GDH-TPI inh: inactive; RecA splice inh: inactive; Mtb FBA inh: inactive; BJeLR lethal: 58; PrPC TRFRET: inactive

How did CCc1cc(=O)oc2cc(C)cc(OCc3nn[nH]n3)c12 do in these assays?
GDH-TPI inh: inactive; RecA splice inh: inactive; Mtb FBA inh: 119; BJeLR lethal: inactive; PrPC TRFRET: inactive
